Methyltransferases: Primary Screen for Target Class Profiling of Small Molecule Inhibitors of Methyltransferases; purified enzyme, MTase-Glo SAH luminescence; active compounds read low; AID 1745853, 2022; calls only at 40 µM; 3.9% of 25,000 active; call rule not given here
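Each enzyme was assayed with SAM and its substrate. SAH formation detected by MTase-Glo luminescence; single-point 40 uM screen[…].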
* hit, by the source's call; ! = a repeat was not active. The full list was thinned out, with hits kept by preference. % is set by controls: 0 for no effect and ±100 for the full control effect.

For CCC(C)NC(=O)c1ccc2c(=O)n(C(C)C)c3nn(CC(=O)c4ccc(C)cc4)c(=O)n3c2c1 (stereo not drawn) the results were Methyltransferases inactive.
CC1CCCCC1NC(=O)C1(C)Cn2c(nc3ccccc32)C(=O)N1Cc1cccnc1 (stereo not drawn) was read as Methyltransferases inactive.
COc1ccccc1-c1ccc2c(n1)CN(CC(=O)N1CCCC1)C(=O)CO2 was read as Methyltransferases inactive.
Screening CCCn1c(=O)c2ccc(C(=O)NC(C)C)cc2n2c(=O)n(CC(=O)Nc3ccc(C)cc3)nc12 returned Methyltransferases inactive.
For Cc1ccc(C)c(N2CCN(C(=O)CCc3nnc4n(Cc5ccc(F)cc5)c(=O)c5ccccc5n34)CC2)c1 the results were Methyltransferases inactive.
For Fc1cc(F)c2c(c1)[C@@H]1C=CC[C@@H]1[C@H](c1ccncc1)N2 the results were Methyltransferases inactive.
CC(=O)NC(CO)C(=O)N1CCc2[nH]nc(-c3ccc(F)c(F)c3)c2C1 (stereo not drawn) was read as Methyltransferases inactive.
Screening COc1ccc2c(c1)C[C@H](C(=O)Nc1ccc(-c3cn[nH]c3)cc1OCCN(C)C)CO2 returned Methyltransferases active.
For COc1ccccc1CNC(=O)C1(C)Cn2c(cc3ccccc32)C(=O)N1Cc1ccc(C)cc1 (stereo not drawn) the results were Methyltransferases inactive.
Screening COCCC1(NC(=O)C2CC2)CCN(C(=O)C2CC2)CC1 returned Methyltransferases inactive.
`CC(C)C(=O)OC[C@H]1O[C@H](O[C@H]2O[C@H](CO)[C@@H](O)[C@H](O)[C@H]2O)[C@H](O)[C@@H](O)[C@@H]1O` gave Methyltransferases inactive.
CC(=O)Nc1cccc(-c2n[nH]c3c2CC(=O)N(CCOc2ccccc2)C3)c1 was read as Methyltransferases inactive.
`CC1CCN(S(=O)(=O)c2ccc3c(ccn3CC(=O)NCCCc3ccccc3)c2)CC1` gave Methyltransferases inactive.
`O=c1c(-c2ccc(O)cc2)coc2cc(O)cc(O)c12` gave Methyltransferases inactive.
For CCN1CCC2(CCC1=O)CN(c1ncnc3c1CCC3)CCN2C (stereo not drawn) the results were Methyltransferases inactive.
Screening CCC(C(=O)N(C)Cc1ccc(OC)c2ncccc12)n1cccn1 (stereo not drawn) returned Methyltransferases inactive.
For CCCn1c(=O)c2ccc(C(=O)NC(C)CC)cc2n2c(SCC(=O)Nc3ccc(CC)cc3)nnc12 (stereo not drawn) the results were Methyltransferases inactive.
Screening CCCCNC(=O)C1CCc2sc(C(=O)N3CCCCC3)cc2C1 (stereo not drawn) returned Methyltransferases inactive.
Screening COc1ccc(C(C)NC(=O)c2c(C)sc3ccn(C)c(=O)c23)cc1 (stereo not drawn) returned Methyltransferases inactive.
`O=C(OC[C@H]1O[C@H](O[C@H]2CO[C@H](CO)[C@@H](O)[C@@H]2O)[C@H](O)[C@@H](O)[C@H]1O)c1ccccc1` gave Methyltransferases inactive.
`C[C@@H]1O[C@@H](O[C@H]2[C@H](O[C@H]3[C@H](O[C@H]4CC[C@@]5(C)C(CC[C@]6(C)C5CC=C5[C@@H]7CC(C)(C)C[C@@H](O)[C@]7(C)CC[C@]56C)C4(C)C)O[C@H](C(=O)O)[C@@H](O)[C@@H]3O)O[C@H](C(=O)O)[C@H](O)[C@@H]2O)[C@H](O)[C@H](O)[C@H]1O` (stereo partly drawn) gave Methyltransferases inactive.
CCCn1c(=O)c2ccc(C(=O)NC3CCCC3)cc2n2c(=O)n(CC(N)=O)nc12 was read as Methyltransferases inactive.
`O=C(NC1CCCC1)c1ccc2c(=O)n(Cc3ccccc3)c3nn(Cc4ccccc4)c(=O)n3c2c1` gave Methyltransferases inactive.
Screening CN(Cc1ccc(-c2ccccc2)cc1)C(=O)Cc1ccccn1 returned Methyltransferases inactive.
For CC1(C(=O)NC2CCCCC2)Cn2c(ccc2-c2ccco2)C(=O)N1Cc1ccc(Cl)cc1 (stereo not drawn) the results were Methyltransferases inactive.
Screening Nc1nc(N)c(N=O)c(OCC2CCCCC2)n1 returned Methyltransferases inactive.
O=C(CC1=CCCCC1)N1CC(F)(F)C[C@H]1c1nc(C2CC2)no1 was read as Methyltransferases inactive.
Cn1cncc1C(N)(c1ccc(Cl)cc1)c1ccc2c(c1)c(-c1cccc(Cl)c1)cc(=O)n2C (stereo not drawn) was read as Methyltransferases active.
Screening CCN1CCN(c2ccc(C(=O)N3CCCC(c4ccccc4)CC3)cn2)CC1 (stereo not drawn) returned Methyltransferases inactive.
For O=C1CN(Cc2ccc(Cl)cc2)S(=O)(=O)c2ccccc2N1Cc1ccccc1 the results were Methyltransferases inactive.
COc1ccc(-c2cc3n(n2)CC(C)(C(=O)NCc2ccccc2OC)N(c2ccc4c(c2)OCO4)C3=O)cc1 (stereo not drawn) was read as Methyltransferases inactive.
C=C1C(=O)O[C@@H]2C3=C(C)CCC[C@]3(C)CC[C@@]12O was read as Methyltransferases active.
Screening C=C(C)C(=O)OC1CC2(C)OC(=CC2=O)C(=C)CC2OC(=O)C(=C)C12 (stereo not drawn) returned Methyltransferases inactive.
Screening O=C(CCc1nnc2n(Cc3ccccc3)c(=O)c3ccccc3n12)N1CCN(c2ccccc2)CC1 returned Methyltransferases inactive.
CN(Cc1cccs1)c1ncnc2ccc(-c3ccc4c(c3)OCO4)cc12 was read as Methyltransferases active.
`c1cc(NCCc2c[nH]c3ccccc23)cc(Nc2ccncc2)c1` gave Methyltransferases active.
`NCC1CCN(c2nccc(-c3ccc4ccccc4c3)n2)CC1` gave Methyltransferases inactive.
Screening CCN(CC)c1ccc2c(O)c(C=Nc3ccc(CC(=O)O)c(-c4c5c(nc6ccccc46)CCC(C(=O)NN)C5)c3)c(=O)oc2c1 (stereo not drawn) returned Methyltransferases active.
Screening COc1cc(-c2ncn(/C=C\C(=O)OC(C)C)n2)cc(C(F)(F)F)c1 returned Methyltransferases inactive.
Nc1c(S(=O)(=O)O)cc(Nc2ccc(Nc3nc(Cl)nc(Nc4ccc(S(=O)(=O)O)cc4)n3)c(S(=O)(=O)O)c2)c2c1C(=O)c1ccccc1C2=O was read as Methyltransferases active.
CC1CCCCC1NC(=O)C1(C)Cn2c(cc3sccc32)C(=O)N1c1ccc(Cl)cc1 (stereo not drawn) was read as Methyltransferases inactive.
`C=C1/C(=C/C=C2\CCC[C@]3(C)[C@@H]([C@H](C)CC[C@@H](O)C(C)(C)O)CC[C@@H]23)C[C@@H](O)C[C@@H]1O` gave Methyltransferases inactive.
OC1(CN2CCCCC2)CCN(Cc2ccc(C(F)(F)F)cc2F)C1 (stereo not drawn) was read as Methyltransferases inactive.
Screening Cc1ccc(C)c(S(=O)(=O)c2nnn3c2nc(NCCc2c[nH]c4ccccc24)c2ccccc23)c1 returned Methyltransferases inactive.
For Cc1ccc(C(=O)Cn2nc3n(CC(C)C)c(=O)c4ccc(C(=O)NC5CCCCC5)cc4n3c2=O)cc1 the results were Methyltransferases inactive.
C[C@]12CCC[C@](C)(C(=O)O)C1CCC13CC(CO)C(CCC12)C3 (stereo partly drawn) was read as Methyltransferases inactive.
COC(=O)c1ncn2c1C(=O)N(Cc1ccccc1C)C(C)(C(=O)NC1CCCC1)C2 (stereo not drawn) was read as Methyltransferases inactive.
Screening Cc1ccc(CN2CC(=O)N(Cc3cccc(F)c3)c3ccccc3S2(=O)=O)cc1 returned Methyltransferases inactive.
